According to PubChem BioAssay (EPA / NIEHS):
Calls of active or inactive are those of the source. How the source made its calls: active means hit-call score of the fitted dose curve at least 0.9, where 1 is the maximum; inactive means score below 0.9.

What was measured:
[1] = read-out: Transforming growth factor beta 1 (TGFb1), TGFB1 (gene 7040); assay: BSK_KF3CT_TGFb1: BioMAP Diversity Plus: KF3CT Assay for Transforming growth factor beta 1 (TGFb1) Biomarker Activity (AID 2283072); details: primary human keratinocytes with fibroblasts; actives raise or lower the signal
How it was run: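 Human keratinocyte plus foreskin fibroblast primary co-culture, dosed with chemical for 24 h. TGF-b1 quantified by ELISA. Activity fitted bidirectionally against DMSO negative control as baseline.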

[2] = read-out: C-C motif chemokine 2 (Homo sapiens) (UniProt P13500); assay: BSK_KF3CT_MCP1: BioMAP Diversity Plus: KF3CT Assay for Monocyte Chemoattractant Protein 1 (MCP1/CCL2) Biomarker Activity (AID 2283073); details: primary human keratinocytes with fibroblasts; actives raise or lower the signal
How it was run: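 Biomarker MCP-1 is measured by ELISA in primary human keratinocytes co-cultured with foreskin fibroblasts, 24 h after chemical treatment; DMSO serves as the negative control and activity baseline.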

[3] = read-out: Matrix Metallopeptidase 9 (MMP9), MMP9 (gene 4318); assay: BSK_KF3CT_MMP9: BioMAP Diversity Plus: KF3CT Assay for Matrix Metallopeptidase 9 (MMP9) Biomarker Activity (AID 2283074); details: primary human keratinocytes with fibroblasts; actives raise or lower the signal
How it was run: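 Human keratinocyte and foreskin fibroblast co-culture exposed to chemicals for 24 h; MMP9 biomarker measured by ELISA, bidirectional fitting relative to DMSO; cytotoxicity tracked by SRB total protein staining in parallel cultures.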

[4] = read-out: urokinase plasminogen activator (uPA), PLAU (gene 5328); assay: BSK_KF3CT_uPA: BioMAP Diversity Plus: KF3CT Assay for urokinase plasminogen activator (uPA) Biomarker Activity (AID 2283075); details: primary human keratinocytes with fibroblasts; actives raise or lower the signal
How it was run: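 Primary human keratinocyte/foreskin fibroblast co-culture exposed to chemical; uPA measured by ELISA at 24 h. Bidirectional fit versus DMSO, with parallel SRB total-protein staining for cytotoxicity.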

[5] = read-out: CD40, CD40 (gene 958); assay: BSK_LPS_CD40: BioMAP Diversity Plus: LPS Assay for CD40 Biomarker Activity (AID 2283076); details: primary human HUVEC with PBMC; actives raise or lower the signal
How it was run: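 Using a multiplexed primary human co-culture (umbilical vein endothelium plus PBMC), CD40 was read by ELISA 24 h after dosing, with cytotoxicity tracked by sulforhodamine B staining of parallel cultures and activity fitted bidirectionally versus DMSO.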

[6] = read-out: E-selectin (Homo sapiens) (UniProt P16581); assay: BSK_LPS_Eselectin: BioMAP Diversity Plus: LPS Assay for Eselectin Biomarker Activity (AID 2283077); details: primary human HUVEC with PBMC; actives raise or lower the signal
How it was run: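 Dose chemical onto LPS-driven HUVEC/PBMC co-culture; after 24 h, run ELISA for E-selectin; fit up- and down-going responses relative to DMSO control.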

[7] = read-out: Interleukin-8 (IL8), CXCL8 (gene 3576); assay: BSK_LPS_IL8: BioMAP Diversity Plus: LPS Assay for Interleukin-8 (IL8) Biomarker Activity (AID 2283078); details: primary human HUVEC with PBMC; actives raise or lower the signal
How it was run: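 In this LPS system, chemical-treated human umbilical vein endothelium/PBMC co-cultures were harvested at 24 h for IL-8 ELISA.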

[8] = BSK_LPS_SRB: Viability Assessment in the BioMAP Diversity Plus: LPS Assay (AID 2283079); details: primary human HUVEC with PBMC;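 further: total protein by sulforhodamine B absorbance as a cytotoxicity measure; measured one day after compound addition; fitted in both directions against DMSO so loss or gain of signal counts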
How it was run: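 Cytotoxicity endpoint in human endothelial–PBMC co-culture: 24 h exposure, then SRB (0.1%) staining, 560 nm read.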

[9] = read-out: Interleukin-1 alpha (IL1a), IL1A (gene 3552); assay: BSK_LPS_IL1a: BioMAP Diversity Plus: LPS Assay for Interleukin-1 alpha (IL1a) Biomarker Activity (AID 2283080); details: primary human HUVEC with PBMC; actives raise or lower the signal
How it was run: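 Primary human HUVEC and PBMC co-culture stimulated with LPS is dosed and harvested at 24 h. Both increases and decreases in ELISA-measured IL-1a are scored relative to DMSO.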

[10] = BSK_LPS_PGE2: BioMAP Diversity Plus: LPS Assay for Prostaglandin E2 (PGE2) Biomarker Activity (AID 2283082); details: primary human HUVEC with PBMC; actives raise or lower the signal
How it was run: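 HUVEC plus PBMC co-culture stimulated with LPS; secreted PGE2 quantified by ELISA 24 h after chemical dosing. Activity fitted bidirectionally against DMSO as negative control and baseline; parallel SRB total-protein staining served as cytotoxicity check.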

[11] = read-out: Macrophage colony-stimulating factor (MCSF), CSF1 (gene 1435); assay: BSK_LPS_MCSF: BioMAP Diversity Plus: LPS Assay for Macrophage colony-stimulating factor (MCSF) Biomarker Activity (AID 2283083); details: primary human HUVEC with PBMC; actives raise or lower the signal
How it was run: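 Bidirectional fit versus DMSO of ELISA-measured M-CSF in co-cultured human umbilical vein endothelial cells and PBMC, sampled 24 h after dosing.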

[12] = read-out: Tissue Factor, F3 (gene 2152); assay: BSK_LPS_TissueFactor: BioMAP Diversity Plus: LPS Assay for Tissue Factor Biomarker Activity (AID 2283084); details: primary human HUVEC with PBMC; actives raise or lower the signal
How it was run: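 Read-out: CD142 ELISA, 24 h. System: LPS-driven human endothelial/PBMC co-culture. Analysis: up- or down-signal fitted against DMSO.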

[13] = read-out: Vascular cell adhesion molecule 1 (VCAM1), VCAM1 (gene 7412); assay: BSK_LPS_VCAM1: BioMAP Diversity Plus: LPS Assay for Vascular cell adhesion molecule 1 (VCAM1) Biomarker Activity (AID 2283086); details: primary human HUVEC with PBMC; actives raise or lower the signal
How it was run: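 Human umbilical vein endothelial cells co-cultured with peripheral blood mononuclear cells under LPS stimulation were exposed to test chemical for 24 h. VCAM-1 levels were then measured by ELISA, with bidirectional curve fitting relative to DMSO as negative control and baseline.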

[14] = read-out: CD38, CD38 (gene 952); assay: BSK_SAg_CD38: BioMAP Diversity Plus: SAg Assay for CD38 Biomarker Activity (AID 2283087); details: primary human HUVEC with PBMC; actives raise or lower the signal
How it was run: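 Fluorescence ELISA of cell-surface CD38 served as the read-out, with either increase or decrease fitted against DMSO controls. Cells were a human umbilical vein endothelium plus PBMC co-culture under SEB/TSST-1 stimulation, measured 24 h after dosing.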

[15] = read-out: CD40, CD40 (gene 958); assay: BSK_SAg_CD40: BioMAP Diversity Plus: SAg Assay for CD40 Biomarker Activity (AID 2283088); details: primary human HUVEC with PBMC; actives raise or lower the signal
How it was run: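 Endpoint derived by fitting increases or decreases versus DMSO controls. CD40 is detected by fluorescence ELISA in a human vascular co-culture of endothelium and PBMC at 24 h.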

[16] = read-out: CD69, CD69 (gene 969); assay: BSK_SAg_CD69: BioMAP Diversity Plus: SAg Assay for CD69 Biomarker Activity (AID 2283089); details: primary human HUVEC with PBMC; actives raise or lower the signal
How it was run: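 Endothelial/PBMC co-culture; chemical added; 24 h incubation; CD69 ELISA with fluorescence detection; bidirectional fit vs DMSO.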

[17] = read-out: Monocyte Chemoattractant Protein-1 (MCP1), CCL2 (gene 6347); assay: BSK_SAg_MCP1: BioMAP Diversity Plus: SAg Assay for Monocyte Chemoattractant Protein-1 (MCP1) Biomarker Activity (AID 2283090); details: primary human HUVEC with PBMC; actives raise or lower the signal
How it was run: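 MCP-1 levels in the endothelial–PBMC SAg co-culture were quantified by ELISA at 24 h post-dosing; both increases and decreases versus DMSO scored. Cytotoxicity monitored by SRB total protein in parallel cultures.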

[18] = read-out: E-selectin (Homo sapiens) (UniProt P16581); assay: BSK_SAg_Eselectin: BioMAP Diversity Plus: SAg Assay for Eselectin Biomarker Activity (AID 2283091); details: primary human HUVEC with PBMC; actives raise or lower the signal
How it was run: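 Endpoint values derive from bidirectional fitting relative to DMSO, using ELISA-measured E-selectin in a human vascular co-culture (umbilical vein endothelium plus PBMC) sampled 24 h after dosing.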

[19] = read-out: Monocyte Chemoattractant Protein-1 (MCP1), CCL2 (gene 6347); assay: BSK_LPS_MCP1: BioMAP Diversity Plus: LPS Assay for Monocyte Chemoattractant Protein-1 (MCP1) Biomarker Activity (AID 2283081); details: primary human HUVEC with PBMC; actives raise or lower the signal
How it was run: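 Values derive from bidirectional fitting against DMSO of ELISA-measured MCP-1 in a human primary endothelial and mononuclear cell co-culture, 24 h after chemical addition under LPS activation.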

[20] = read-out: Tumor necrosis factor (Homo sapiens) (UniProt P01375); assay: BSK_LPS_TNFa: BioMAP Diversity Plus: LPS Assay for Tumour Necrosis Factor alpha (TNFa) Biomarker Activity (AID 2283085); details: primary human HUVEC with PBMC; actives raise or lower the signal
How it was run: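 Human umbilical vein endothelial cells co-cultured with PBMC were exposed to test chemical and TNFa measured by ELISA 24 h after dosing. Bidirectional curve fitting was done relative to DMSO as negative control and baseline.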

Measured: outcome

Sequence of E-selectin (Homo sapiens) (P16581 whole entry, looked up): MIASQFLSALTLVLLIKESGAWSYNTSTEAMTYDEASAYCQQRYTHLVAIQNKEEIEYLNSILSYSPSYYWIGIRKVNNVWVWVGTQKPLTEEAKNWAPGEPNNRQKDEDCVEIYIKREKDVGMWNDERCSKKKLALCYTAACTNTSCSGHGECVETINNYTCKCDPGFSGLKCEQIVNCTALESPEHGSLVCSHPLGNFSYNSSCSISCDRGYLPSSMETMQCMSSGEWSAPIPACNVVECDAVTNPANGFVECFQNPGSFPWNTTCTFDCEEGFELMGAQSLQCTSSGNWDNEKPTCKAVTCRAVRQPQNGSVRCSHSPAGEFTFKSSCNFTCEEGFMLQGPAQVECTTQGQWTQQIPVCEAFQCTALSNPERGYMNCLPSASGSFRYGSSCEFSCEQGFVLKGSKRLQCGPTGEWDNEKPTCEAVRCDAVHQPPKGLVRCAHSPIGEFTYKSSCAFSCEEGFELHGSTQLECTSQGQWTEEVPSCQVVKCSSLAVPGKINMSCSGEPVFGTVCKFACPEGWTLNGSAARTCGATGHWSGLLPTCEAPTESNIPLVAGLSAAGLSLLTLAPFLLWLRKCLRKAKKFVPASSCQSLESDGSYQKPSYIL
Sequence of Tumor necrosis factor (Homo sapiens) (P01375 whole entry, looked up): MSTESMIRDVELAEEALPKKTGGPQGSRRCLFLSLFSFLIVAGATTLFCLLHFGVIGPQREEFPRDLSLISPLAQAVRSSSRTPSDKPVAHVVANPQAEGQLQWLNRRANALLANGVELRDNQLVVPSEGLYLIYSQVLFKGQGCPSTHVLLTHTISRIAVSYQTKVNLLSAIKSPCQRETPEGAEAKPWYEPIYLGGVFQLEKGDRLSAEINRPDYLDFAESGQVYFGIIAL

O=C(O)CCCCC(=O)O
not listed: [19] | [20]
inactive: all other assays above

CC(=O)OC/C=C(\C)CCC=C(C)C
not listed: [11] | [17] | [19] | [20]
inactive: all other assays above

O=C(N[C@@H](Cc1ccccc1)[C@@H](O)C(=O)N1C[C@@H](O)[C@@H](O)C1)c1cc2cc(Cl)ccc2[nH]1
not listed: [4] | [17] | [20]
inactive: all other assays above

CN1CCCC1=O
not listed: [17] | [19]
inactive: all other assays above
